PAFAH2 FP inh: inhibitors of human PAFAH2; inhibition, % at 3.39 µM; recombinant PAFAH2, FP-rhodamine activity probe, fluorescence polarization; 340,000 compounds, 0.99% hits; Q99487;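 active = inhibition above the mean over all tested compounds plus 3 SD, cut at about 30% in these data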;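 also: inhibitors block probe labeling of enzyme so polarization drops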
PAFAH1B3 FP inh: inhibitors of human PAFAH1B3. 340,000 compounds, 0.28% hits. inhibition, % at 3.39 µM. Q15102. recombinant PAFAH1B3, FP-rhodamine probe, fluorescence polarization. AID 492972;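 active = inhibition above the screen-wide average of all tested compounds plus 3 SD, cut at about 25% in these data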
DAGLB inh: blocks human DAGLB lipase activity. Q8NCG7. HEK293T DAGLB membrane lysate, EnzChek fluorogenic substrate. inhibition, % at 5.17 µM. 340,000 compounds, 0.059% hits. AID 504411; in the data active = inhibition above about 34%
Target sequence (Q8NCG7 whole entry, looked up): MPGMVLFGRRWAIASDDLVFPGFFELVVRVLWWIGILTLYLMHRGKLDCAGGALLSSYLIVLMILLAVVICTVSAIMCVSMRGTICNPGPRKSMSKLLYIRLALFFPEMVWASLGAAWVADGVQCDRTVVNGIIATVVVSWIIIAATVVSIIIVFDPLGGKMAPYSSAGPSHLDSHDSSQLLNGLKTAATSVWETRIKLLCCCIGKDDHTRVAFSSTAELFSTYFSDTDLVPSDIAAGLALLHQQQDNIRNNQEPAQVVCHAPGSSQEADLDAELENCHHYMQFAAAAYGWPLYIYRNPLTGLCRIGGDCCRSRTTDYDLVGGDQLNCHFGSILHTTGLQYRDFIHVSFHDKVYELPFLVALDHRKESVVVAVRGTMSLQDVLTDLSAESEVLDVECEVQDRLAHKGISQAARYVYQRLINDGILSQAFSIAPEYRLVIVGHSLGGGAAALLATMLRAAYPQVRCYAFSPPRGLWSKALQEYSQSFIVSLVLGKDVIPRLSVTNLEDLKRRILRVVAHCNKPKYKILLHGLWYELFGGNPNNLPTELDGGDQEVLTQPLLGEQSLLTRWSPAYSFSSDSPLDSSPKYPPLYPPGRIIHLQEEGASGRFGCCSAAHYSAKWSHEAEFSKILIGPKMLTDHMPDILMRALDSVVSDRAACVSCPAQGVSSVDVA
pPAFAH inh: pPAFAH (human) enzyme inhibition. recombinant pPAFAH, FP-rhodamine probe fluorescence polarization. 330,000 compounds, 1.5% hits. inhibition, % at 3.39 µM. Q13093;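 active = inhibition above the mean inhibition across the screen plus 3 SD, cut at about 25% in these data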;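 also: inhibitors block binding of the rhodamine activity-based probe so polarization drops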
ATG4B inhibitor: ATG4B (human) cysteine protease inhibition; 340,000 compounds, 0.51% hits; ATG4B cleavage of LC3-PLA2, NBD-HPC fluorescence, 1 h; Q9Y4P1; AID 504462; inhibition, % at 8.33 µM; in the data active = inhibition above about 40%
PAFAH1B2 FP inh: inhibitors of human PAFAH1B2; inhibition, % at 3.39 µM; recombinant PAFAH1B2, FP-rhodamine activity probe, fluorescence polarization; 340,000 compounds, 1.2% hits; P68402;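 active = inhibition above the mean of all tested compounds plus 3 SD, cut at about 24% in these data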
A number is an active result; . = inactive; / = no result shown. Compounds with a hit are over-represented: about 3% of the library has one in this group of screens.

SMILES	PAFAH2 FP inh	PAFAH1B3 FP inh	DAGLB inh	pPAFAH inh	ATG4B inhibitor	PAFAH1B2 FP inh
NS(=O)(=O)c1cccc(NC(=O)CC23CC4CC(C2)CC(CC(=O)Nc2cccc(S(N)(=O)=O)c2)(C4)C3)c1	.	.	.	.	.	36
O=C(N/N=C/c1cc(Br)ccc1O)c1ccncc1	.	.	.	.	.	.
CCN1CCN(C(=O)c2cccc(OC3CCN(S(C)(=O)=O)CC3)c2)[C@@H](C)C1=O	.	.	.	.	.	.
O=C(CCc1ccccc1)NNC(=O)Cc1ccc(Cl)cc1	.	.	.	.	.	25
O=S(=O)(NCC(Nc1ccccc1)c1ccccc1)c1ccc(Cl)cc1 (stereo not drawn)	.	.	.	.	.	.
Cc1ccccc1NC(=O)CC1SC(=O)N(c2ccccc2)C1=O (stereo not drawn)	.	.	.	.	.	.
CCOc1cc(C=O)ccc1OCCSc1ccc(Cl)cc1	.	.	.	.	.	54
N#C/C(=N\Nc1ccc(Cl)cc1)C(=O)c1ccccc1	.	.	.	27	.	.
CCOC(=O)C1CCN(C(=O)NS(=O)(=O)c2ccc(C)cc2)CC1	.	.	.	.	.	.
CC1CCN(C(=O)COC(=O)c2ccc([N+](=O)[O-])o2)CC1	.	.	.	28	.	.
CC(C)N(CCNC(=O)C1CCCN(c2ncnc3c2nc2n3CCCCC2)C1)Cc1ccccc1 (stereo not drawn)	.	.	.	.	.	.
Cc1ccc(CS(=O)(=O)Cc2ccc(C(=O)NCc3ccco3)o2)cc1	.	.	.	34	.	.
O=S(=O)(Nc1cc(Sc2cccc3cccnc23)c(O)c2ccccc12)c1ccc(F)cc1	/	/	/	34	.	/
CCCc1c(C(=O)N/N=C/c2ccc(OCc3ccc(F)cc3)cc2)nnn1-c1nonc1N	/	/	.	/	/	/
CCC(=O)Nc1nc(C)c(-c2csc(Nc3cccc(O)c3)n2)s1	.	.	.	32	.	.
COc1ccc2c(c1)CCCC21NC(=O)N(CC(=O)NC(=O)NCc2ccccc2)C1=O (stereo not drawn)	.	.	.	.	.	.
O=C(COC(=O)c1cc(Br)ccc1O)c1ccc(F)cc1	.	.	.	.	.	.
O=C(Cn1cc(SCc2ccc(Cl)cc2)c2ccccc21)N1CCOCC1	.	.	.	.	.	24.9
Cc1ccc(SCC(=O)OCC(=O)N(C)CC(=O)Nc2ccccc2Cl)cc1C	.	.	.	34	.	.
CN(CC(=O)Nc1ccc(F)cc1)C(=O)COC(=O)Cc1cccs1	.	.	.	.	.	.
Cc1csc(NC(=O)c2c(-c3c(F)cccc3Cl)noc2C)n1	.	.	.	33	.	.
CC1CN(C(=O)CCC(=O)NC2CCCCC2)c2ccccc2S1 (stereo not drawn)	.	.	.	.	.	.
NC(=O)CSc1nnc(NC(=O)C23CC4CC(CC(C4)C2)C3)s1	.	.	.	.	.	28
COc1ccc(C(=O)NC(=S)N(CCC(C)C)c2c(N)n(Cc3ccccc3)c(=O)[nH]c2=O)cc1	.	.	.	.	.	.
CCCCCCCCNCCS(=O)(=O)NN1CCOCC1	.	.	.	.	.	.
SMILES	PAFAH2 FP inh	PAFAH1B3 FP inh	DAGLB inh	pPAFAH inh	ATG4B inhibitor	PAFAH1B2 FP inh
O=C(CSc1ccccc1)Nc1ccccc1N1CCOCC1	.	.	.	.	.	.
COCC(=O)Nc1ncc(S(=O)(=O)c2ccc([N+](=O)[O-])cc2)s1	.	.	.	.	.	28
Oc1ccc(/C=N/n2c(-c3ccco3)csc2=Nc2cccnc2)c(O)c1	.	.	.	.	.	.
O=C(CSc1ccc(Cl)cc1)c1ccco1	.	.	.	29	.	.
Cc1[nH]c2ccc(C(=O)NCCCN3CCN(C)CC3)cc2c1C	.	.	.	.	.	.
O=C(O)c1cc(OCc2ccccc2)cc(OCc2ccccc2)c1	.	.	.	.	.	28.8
O=C(O)C1CC=CCC1C(=O)NCc1ccc(Cl)c(Cl)c1 (stereo not drawn)	.	.	.	.	.	.
CCN(CC)c1ccc(/C=C/c2cc(-c3ccccc3)c3ccccc3n2)cc1	.	.	.	24.9	.	.
O=C(N/N=C/c1cc(Cl)cc([N+](=O)[O-])c1O)c1cc(-c2ccccn2)nc2ccccc12	.	.	.	27	.	.
NNC(=O)c1oc2nc(-c3ccco3)cc(-c3ccco3)c2c1N	/	/	/	34	.	/
Cc1cc(-c2nnc(SCC(=O)Nc3ccccc3C(F)(F)F)o2)c(C)n1-c1ccccc1	.	.	.	.	.	.
COCCn1c(-c2ccc(-c3ccc([N+](=O)[O-])cc3Br)o2)nc2c1c(=O)[nH]c(=O)n2CC(C)C	.	.	.	29	.	.
Cc1cccc(-n2nc3c(c2NC(=O)c2ccco2)CSC3)c1C	.	.	.	31	.	.
N/C(=N\OC(=O)Cc1ccccc1)c1ccc(Br)cc1	.	.	.	.	.	27
Cc1ccc(S(=O)(=O)N2CCC(C(=O)N[C@@H](Cc3ccccc3)C(=O)O)CC2)cc1	.	.	.	.	.	.
COc1ccc(-c2cc(-c3ccco3)[nH]c(=O)c2C#N)cc1	.	.	.	30	.	.
CCn1c(SCC(=O)c2ccc(O)c(O)c2)nnc1-c1ccccc1	.	.	.	.	.	.
CCCCN(C(=O)c1cccc(-n2cccc2)c1)c1c(N)n(Cc2ccccc2)c(=O)[nH]c1=O	.	.	.	33	/	.
OCC[C@H]1C[C@H](O)[C@@H](O)[C@]2(OCCc3ccccc32)O1	.	.	.	25.6	.	.
CC[C@]12c3[nH]c4cc(CCC(=O)N(C)C)ccc4c3CCN1C(=O)[C@@H](CC(=O)NC/C=C(\C)CCC=C(C)C)C[C@@H]2C(=O)N1CCN(C(=O)c2ccco2)CC1	.	.	.	34	/	.
CC(C)NC(=O)NC(=O)COC(=O)c1ccc(S(=O)(=O)Nc2ccccc2)cc1	.	.	.	25	.	.
C[C@H](CO)N1C[C@H](C)[C@@H](CN(C)S(=O)(=O)c2cn(C)cn2)Oc2c(NS(=O)(=O)c3ccc(F)cc3)cccc2C1=O	.	.	.	.	.	.
COc1cc(/C=N\NC(=O)c2ccc(Cn3cc(Br)c([N+](=O)[O-])n3)o2)cc(OC)c1O	.	.	.	27	.	.
O=C(NNC(=O)C1CCN(c2ncccn2)CC1)c1ccc(F)cc1	.	.	.	.	.	.

Bioassay records as filed in PubChem.
